Test in all cases: PBM; 200 nM protein, PBS
What all share (conditions): dsDNA, one strand shown

Test [1] concerns the target HOXA2 (Homo sapiens, UniProt O43364 129-215, R185T).
In test [2] the target is HOXA2 (Homo sapiens, UniProt O43364 129-215, R185K).
Test [3] deals with HOXA2 (Homo sapiens, UniProt O43364 129-215, Y150S).
Test [4] addresses HOXA2 (Homo sapiens, UniProt O43364 129-215).
Test [5] deals with CRX (Homo sapiens, UniProt O43186 26-111, R41L).
For test [6], the target named is HOXB9 (Homo sapiens, UniProt P17482 171-250).
The target of test [7] is MSX2 (Homo sapiens, UniProt P35548 130-214).
The target in test [8] is HOXB9 (Homo sapiens, UniProt P17482 171-250, R186Q).
Test [9] has as its target MSX2 (Homo sapiens, UniProt P35548 130-214, F161Y).
The target in test [10] is HOXD13 (Homo sapiens, UniProt P35453 263-343).
For test [11], the target named is HOXD13 (Homo sapiens, UniProt P35453 263-343, T313A).
Test [12] has as its target ALX3 (Homo sapiens, UniProt O95076 139-225, N203Q).
Test [13] deals with ALX3 (Homo sapiens, UniProt O95076 139-225).
Test [14] has as its target ALX3 (Homo sapiens, UniProt O95076 139-225, N203S).

HOXB9 (Homo sapiens, UniProt P17482 171-250), sequence (P17482 171-250): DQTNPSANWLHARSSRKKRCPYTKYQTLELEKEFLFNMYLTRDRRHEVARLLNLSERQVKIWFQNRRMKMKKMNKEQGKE
HOXB9 (Homo sapiens, UniProt P17482 171-250, R186Q), sequence (P17482 171-250 R186Q): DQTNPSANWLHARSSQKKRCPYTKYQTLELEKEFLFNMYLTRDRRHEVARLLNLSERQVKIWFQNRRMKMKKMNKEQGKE
HOXA2 (Homo sapiens, UniProt O43364 129-215), sequence (O43364 129-215): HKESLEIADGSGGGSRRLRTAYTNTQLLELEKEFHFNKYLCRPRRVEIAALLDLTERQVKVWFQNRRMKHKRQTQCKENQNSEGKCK
HOXA2 (Homo sapiens, UniProt O43364 129-215, R185K), sequence (O43364 129-215 R185K): as the sequence (O43364 129-215) above, with R57K counted along it
HOXA2 (Homo sapiens, UniProt O43364 129-215, R185T), sequence (O43364 129-215 R185T): as the sequence (O43364 129-215) above, with R57T counted along it
HOXA2 (Homo sapiens, UniProt O43364 129-215, Y150S), sequence (O43364 129-215 Y150S): as the sequence (O43364 129-215) above, with Y22S counted along it
ALX3 (Homo sapiens, UniProt O95076 139-225, N203Q), sequence (O95076 139-225 N203Q): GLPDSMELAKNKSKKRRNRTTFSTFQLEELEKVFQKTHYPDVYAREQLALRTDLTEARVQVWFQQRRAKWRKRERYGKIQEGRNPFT
CRX, sequence (O43186 26-111 R41L): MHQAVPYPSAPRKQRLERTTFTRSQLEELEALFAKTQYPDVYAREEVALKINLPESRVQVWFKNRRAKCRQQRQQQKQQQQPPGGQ
HOXD13 (Homo sapiens, UniProt P35453 263-343), sequence (P35453 263-343): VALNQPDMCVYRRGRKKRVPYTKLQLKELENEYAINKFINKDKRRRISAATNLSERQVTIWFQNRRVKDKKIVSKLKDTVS
ALX3 (Homo sapiens, UniProt O95076 139-225), sequence (O95076 139-225): as the sequence (O95076 139-225 N203Q) above, with Q65N counted along it
MSX2 (Homo sapiens, UniProt P35548 130-214), sequence (P35548 130-214): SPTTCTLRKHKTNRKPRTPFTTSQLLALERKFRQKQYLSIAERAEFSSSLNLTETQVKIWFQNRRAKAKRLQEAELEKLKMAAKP
HOXD13 (Homo sapiens, UniProt P35453 263-343, T313A), sequence (P35453 263-343 T313A): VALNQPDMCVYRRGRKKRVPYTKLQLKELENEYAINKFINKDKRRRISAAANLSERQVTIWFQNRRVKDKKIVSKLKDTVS
ALX3 (Homo sapiens, UniProt O95076 139-225, N203S), sequence (O95076 139-225 N203S): as the sequence (O95076 139-225 N203Q) above, with Q65S counted along it
MSX2 (Homo sapiens, UniProt P35548 130-214, F161Y), sequence (P35548 130-214 F161Y): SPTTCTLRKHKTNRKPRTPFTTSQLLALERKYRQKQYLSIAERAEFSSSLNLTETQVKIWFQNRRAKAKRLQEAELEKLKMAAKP

Regarding GGAGGCGA, the binding signal was 7.15 upbm affinity estimate (log intensity, higher = more binding, comparable within an allelic series) in test [1]; 10.6 upbm affinity estimate (log intensity, higher = more binding, comparable within an allelic series) in [2]; 10.4 upbm affinity estimate (log intensity, higher = more binding, comparable within an allelic series) in test [3]; 7.38 upbm affinity estimate (log intensity, higher = more binding, comparable within an allelic series) in test [4].

Consider CCCCCCCG, for which the binding signal was 6.93 upbm affinity estimate (log intensity, higher = more binding, comparable within an allelic series) in test [1]; 9.85 upbm affinity estimate (log intensity, higher = more binding, comparable within an allelic series) in [2]; 10.2 upbm affinity estimate (log intensity, higher = more binding, comparable within an allelic series) in [3]; 7.13 upbm affinity estimate (log intensity, higher = more binding, comparable within an allelic series) in test [4].

As for ACTAATGC, the binding signal in test [1] was 10.2 upbm affinity estimate (log intensity, higher = more binding, comparable within an allelic series); in test [2] it was 12.2 upbm affinity estimate (log intensity, higher = more binding, comparable within an allelic series); in test [3] it was 10.7 upbm affinity estimate (log intensity, higher = more binding, comparable within an allelic series); in test [5] it was 10.1 upbm affinity estimate (log intensity, higher = more binding, comparable within an allelic series); in test [4], 10.5 upbm affinity estimate (log intensity, higher = more binding, comparable within an allelic series).

For the sequence GAGCCCGC, the binding signal in test [1] was 7.09 upbm affinity estimate (log intensity, higher = more binding, comparable within an allelic series); in [2] it was 10.2 upbm affinity estimate (log intensity, higher = more binding, comparable within an allelic series); in test [3] it was 10.4 upbm affinity estimate (log intensity, higher = more binding, comparable within an allelic series); in test [4] it was 7.5 upbm affinity estimate (log intensity, higher = more binding, comparable within an allelic series).

Consider GCAACCCC, for which the binding signal was 7.26 upbm affinity estimate (log intensity, higher = more binding, comparable within an allelic series) in test [1]; 10.1 upbm affinity estimate (log intensity, higher = more binding, comparable within an allelic series) in test [2]; 10.4 upbm affinity estimate (log intensity, higher = more binding, comparable within an allelic series) in test [3]; 7.17 upbm affinity estimate (log intensity, higher = more binding, comparable within an allelic series) in [4].

Regarding CCCCCACC, the binding signal was 6.87 upbm affinity estimate (log intensity, higher = more binding, comparable within an allelic series) in test [1]; 9.85 upbm affinity estimate (log intensity, higher = more binding, comparable within an allelic series) in test [2]; 10.3 upbm affinity estimate (log intensity, higher = more binding, comparable within an allelic series) in test [3]; 6.86 upbm affinity estimate (log intensity, higher = more binding, comparable within an allelic series) in test [4].

For CTACATTA, the binding signal in test [1] was 10.6 upbm affinity estimate (log intensity, higher = more binding, comparable within an allelic series); in test [2] it was 12.2 upbm affinity estimate (log intensity, higher = more binding, comparable within an allelic series); in test [3], 10.8 upbm affinity estimate (log intensity, higher = more binding, comparable within an allelic series); in test [4], 10.8 upbm affinity estimate (log intensity, higher = more binding, comparable within an allelic series).

For CGAGAGGC, the binding signal in [1] was 7.16 upbm affinity estimate (log intensity, higher = more binding, comparable within an allelic series); in test [2], 10.3 upbm affinity estimate (log intensity, higher = more binding, comparable within an allelic series); in [3], 10.4 upbm affinity estimate (log intensity, higher = more binding, comparable within an allelic series); in test [4], 7.01 upbm affinity estimate (log intensity, higher = more binding, comparable within an allelic series).

Turning to CACACTAA, the binding signal in test [6] is 9.92 upbm affinity estimate (log intensity, higher = more binding, comparable within an allelic series); in test [7], 10.8 upbm affinity estimate (log intensity, higher = more binding, comparable within an allelic series); in test [8] it was 9.82 upbm affinity estimate (log intensity, higher = more binding, comparable within an allelic series); in test [9], 10.7 upbm affinity estimate (log intensity, higher = more binding, comparable within an allelic series).

As to AAGATCAT, the binding signal in [6] was 9.78 upbm affinity estimate (log intensity, higher = more binding, comparable within an allelic series); in test [8] it was 9.78 upbm affinity estimate (log intensity, higher = more binding, comparable within an allelic series).

With AAACTTAA, the binding signal in test [1] is 8.91 upbm affinity estimate (log intensity, higher = more binding, comparable within an allelic series); in test [4], 8.97 upbm affinity estimate (log intensity, higher = more binding, comparable within an allelic series).

Take CCTATCAG: the binding signal in test [1] is 8.81 upbm affinity estimate (log intensity, higher = more binding, comparable within an allelic series); in [4] it was 8.67 upbm affinity estimate (log intensity, higher = more binding, comparable within an allelic series).

Turning to TGTGTAAA, the binding signal was 9.82 upbm affinity estimate (log intensity, higher = more binding, comparable within an allelic series) in test [6]; 11.1 upbm affinity estimate (log intensity, higher = more binding, comparable within an allelic series) in test [10]; 11 upbm affinity estimate (log intensity, higher = more binding, comparable within an allelic series) in test [11].

In the case of AACAAATA, the binding signal is 10.1 upbm affinity estimate (log intensity, higher = more binding, comparable within an allelic series) in test [6] and 9.97 upbm affinity estimate (log intensity, higher = more binding, comparable within an allelic series) in [8].

Take ATTTCATC: the binding signal in test [1] is 8.72 upbm affinity estimate (log intensity, higher = more binding, comparable within an allelic series); in test [3] it was 10.6 upbm affinity estimate (log intensity, higher = more binding, comparable within an allelic series); in [4], 8.75 upbm affinity estimate (log intensity, higher = more binding, comparable within an allelic series).

AATGTGAA: the binding signal was 10 upbm affinity estimate (log intensity, higher = more binding, comparable within an allelic series) in test [6]; 8.3 upbm affinity estimate (log intensity, higher = more binding, comparable within an allelic series) in test [12]; 9.35 upbm affinity estimate (log intensity, higher = more binding, comparable within an allelic series) in test [13]; 9.94 upbm affinity estimate (log intensity, higher = more binding, comparable within an allelic series) in test [8]; 8.37 upbm affinity estimate (log intensity, higher = more binding, comparable within an allelic series) in [14].

As to TATCAAAA, the binding signal in test [1] was 8.75 upbm affinity estimate (log intensity, higher = more binding, comparable within an allelic series); in test [4], 8.82 upbm affinity estimate (log intensity, higher = more binding, comparable within an allelic series).

For the sequence AATTGCTA, the binding signal in test [6] is 10.7 upbm affinity estimate (log intensity, higher = more binding, comparable within an allelic series); in test [8] it was 10.6 upbm affinity estimate (log intensity, higher = more binding, comparable within an allelic series).

Take ACAACTTA: the binding signal was 9.5 upbm affinity estimate (log intensity, higher = more binding, comparable within an allelic series) in test [1]; 10.7 upbm affinity estimate (log intensity, higher = more binding, comparable within an allelic series) in test [3]; 9.5 upbm affinity estimate (log intensity, higher = more binding, comparable within an allelic series) in test [4].

With GACCATCA, the binding signal in [1] is 8.84 upbm affinity estimate (log intensity, higher = more binding, comparable within an allelic series); in test [3] it was 10.6 upbm affinity estimate (log intensity, higher = more binding, comparable within an allelic series); in test [4] it was 9.24 upbm affinity estimate (log intensity, higher = more binding, comparable within an allelic series).

Regarding TAAACATA, the binding signal in test [1] was 8.59 upbm affinity estimate (log intensity, higher = more binding, comparable within an allelic series); in test [4], 8.55 upbm affinity estimate (log intensity, higher = more binding, comparable within an allelic series).

Turning to AGATGACC, the binding signal is 9.18 upbm affinity estimate (log intensity, higher = more binding, comparable within an allelic series) in test [1]; 10.5 upbm affinity estimate (log intensity, higher = more binding, comparable within an allelic series) in [3]; 9.29 upbm affinity estimate (log intensity, higher = more binding, comparable within an allelic series) in test [4].

CCATTTTC: the binding signal in [6] is 10.1 upbm affinity estimate (log intensity, higher = more binding, comparable within an allelic series); in [8], 10 upbm affinity estimate (log intensity, higher = more binding, comparable within an allelic series).

Consider AGGTTGAT, for which the binding signal in test [1] was 8.92 upbm affinity estimate (log intensity, higher = more binding, comparable within an allelic series); in [4] it was 9.03 upbm affinity estimate (log intensity, higher = more binding, comparable within an allelic series).

ATATAGTA: the binding signal was 10.2 upbm affinity estimate (log intensity, higher = more binding, comparable within an allelic series) in test [6]; 8.55 upbm affinity estimate (log intensity, higher = more binding, comparable within an allelic series) in test [12]; 10.1 upbm affinity estimate (log intensity, higher = more binding, comparable within an allelic series) in [8].

The values above are taken from publication PMC11006913.
